Laboratory results published in PubChem BioAssay AID1159580 (chemical genetic matrix, 2015).
“And” between values parts separate entries of the source, which are not always exact repeats. Identical values can stand only once. The whole screen tested about 5,500 compounds, of which about 2,000 (36%) were called active. Roughly 18% stayed inconclusive and do not appear here. Rule as the data show it: active = normalized growth mostly below about 0.91 (no sharp cut-off); inconclusive = no clear call, values can overlap the other calls; inactive = mostly above about 0.92. This is one part of the list.

Experiment: chemical genetic growth profiling, strain panel (AID 1159580);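 also: tested at 20 µM; growth read once vehicle control cultures reached saturation at 30 °C; 1 = growth at the plate median or of vehicle wells; lower values mean less growth of the strain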
Details: S. cerevisiae deletion strains, growth OD

Measured: normalized growth

COc1ccc2[nH]cc(CCN)c2c1
inactive: locus YAL013W, strain DEP1, active compounds read low 0.982 | locus YAL021C, strain ccr4, active compounds read low 1.04 | locus YAL026C, strain drs2, active compounds read low 0.987 | locus YAL030W, strain snc1, active compounds read low 0.995 | locus YAL040C, strain CLN3, active compounds read low 0.967 | locus YBL061C, strain skt5, active compounds read low 0.989 | locus YBR009C, strain hhf1, active compounds read low 1.02 | locus YBR021W, strain FUR4, active compounds read low 0.985 | locus YBR023C, strain chs3, active compounds read low 1 | locus YBR171W, strain sec66, active compounds read low 0.993 | locus YBR229C, strain ROT2, active compounds read low 0.95 | locus YBR231C, strain swc5, active compounds read low 0.986 | locus YBR279W, strain paf1, active compounds read low 0.995 | locus YCL011C, strain gbp2, active compounds read low 1.01 | locus YCL016C, strain dcc1, active compounds read low 1.02 | locus YCL029C, strain bik1, active compounds read low 0.998 | locus YCL061C, strain MRC1 (second series), active compounds read low 1 | locus YCL061C, strain MRC1, active compounds read low 0.998 | locus YCL069W, strain vba3, active compounds read low 0.992 | locus YCR088W, strain abp1, active compounds read low 0.99 | locus YDL005C, strain med2, active compounds read low 1.02 | locus YDL035C, strain GPR1, active compounds read low 0.985 | locus YDL040C, strain nat1, active compounds read low 0.991 | locus YDL074C, strain BRE1, active compounds read low 0.999 | locus YDL101C, strain DUN1, active compounds read low 0.989 | locus YDL134C, strain PPH21, active compounds read low 0.973 | locus YDL185W, strain tfp1, active compounds read low 0.97 | locus YDL192W, strain arf1, active compounds read low 0.989 | locus YDR001C, strain nth1, active compounds read low 0.989 | locus YDR069C, strain doa4, active compounds read low 0.971 | locus YDR101C, strain arx1, active compounds read low 0.998 | locus YDR137W, strain rgp1, active compounds read low 1.01 | locus YDR150W, strain NUM1, active compounds read low 0.963 and 0.992 | locus YDR159W, strain sac3, active compounds read low 0.933 | locus YDR162C, strain NBP2, active compounds read low 0.945 | locus YDR195W, strain ref2 0.951 | locus YDR297W, strain sur2, active compounds read low 0.989 | locus YDR318W, strain mcm21, active compounds read low 0.995 | locus YDR334W, strain swr1, active compounds read low 0.982 | locus YDR335W, strain msn5, active compounds read low 0.995 | locus YDR363W, strain ESC2, active compounds read low 0.978 | locus YDR388W, active compounds read low 0.986 | locus YDR392W, strain spt3, active compounds read low 0.951 | locus YDR502C, strain sam2, active compounds read low 0.995 | locus YEL003W, strain gim4, active compounds read low 0.986 | locus YEL037C, strain rad23, active compounds read low 0.988 | locus YEL061C, strain CIN8 (second series), active compounds read low 0.989 | locus YEL061C, strain CIN8, active compounds read low 0.977 | locus YER002W, strain NOP16, active compounds read low 1.01 | locus YER015W, strain faa2, active compounds read low 1 | locus YER016W, strain bim1, active compounds read low 0.991 | locus YER110C, active compounds read low 0.964 | locus YER111C, strain swi4, active compounds read low 1 | locus YER155C, strain BEM2 (second series), active compounds read low 0.978 | locus YER155C, strain BEM2, active compounds read low 0.993 | locus YER167W, strain BCK2, active compounds read low 0.987 | locus YFR010W, strain ubp6, active compounds read low 0.979 | locus YGL078C, strain dbp3, active compounds read low 0.984 | locus YGL086W, strain mad1, active compounds read low 0.966 | locus YGL167C, strain pmr1, active compounds read low 0.994 | locus YGL173C, strain kem1, active compounds read low 0.997 | locus YGL227W, strain vid30, active compounds read low 0.983 | locus YGL240W, strain doc1, active compounds read low 0.986 | locus YGL248W, strain PDE1, active compounds read low 0.981 | locus YGL253W, strain hxk2, active compounds read low 0.974 | locus YGR078C, strain PAC10, active compounds read low 0.999 | locus YGR135W, strain pre9, active compounds read low 0.989 | locus YGR229C, strain SMI1, active compounds read low 1.02 | locus YGR252W, strain gcn5, active compounds read low 0.843 | locus YHR013C, strain ard1, active compounds read low 0.973 | locus YHR027C, strain rpn1, active compounds read low 1 | locus YHR030C, strain SLT2, active compounds read low 0.985 | locus YHR079C, strain IRE1 (second series), active compounds read low 0.992 | locus YHR094C, strain hxt1, active compounds read low 0.984 | locus YHR129C, strain ARP1, active compounds read low 0.996 | locus YHR142W, strain chs7, active compounds read low 1 | locus YHR200W, strain rpn10, active compounds read low 0.991 | locus YIL066C, strain RNR3, active compounds read low 0.99 | locus YIL073C, strain SPO22, active compounds read low 0.938 | locus YIL125W, strain kgd1, active compounds read low 0.975 | locus YIR030C, strain dcg1, active compounds read low 0.976 | locus YJL092W, strain hpr5, active compounds read low 0.999 | locus YJL095W, strain BCK1 (second series), active compounds read low 0.992 | locus YJL095W, strain BCK1, active compounds read low 1.04 | locus YJL115W, strain asf1, active compounds read low 0.99 | locus YJL129C, strain trk1, active compounds read low 0.995 | locus YJL134W, strain LCB3, active compounds read low 0.988 | locus YJL154C, strain vps35, active compounds read low 0.981 | locus YJL164C, strain tpk1, active compounds read low 1.02 | locus YJL166W, strain qcr8, active compounds read low 1.01 | locus YJL168C, strain set2, active compounds read low 0.999 | locus YJL187C, strain SWE1 (second series), active compounds read low 0.993 | locus YJL187C, strain SWE1, active compounds read low 1.01
